Mdm2-MdmX inh: inhibitors of human Mdm2/MdmX interaction. O15151+Q00987. SaOS-2 split-luciferase Mdm2/MdmX complementation, luminescence. inhibition, % at 8 µM. actives 3% (n = 330,000). AID 485346;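 active means inhibition of at least 50% at 8 µM in the primary screen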
Target sequence (O15151 whole entry, looked up): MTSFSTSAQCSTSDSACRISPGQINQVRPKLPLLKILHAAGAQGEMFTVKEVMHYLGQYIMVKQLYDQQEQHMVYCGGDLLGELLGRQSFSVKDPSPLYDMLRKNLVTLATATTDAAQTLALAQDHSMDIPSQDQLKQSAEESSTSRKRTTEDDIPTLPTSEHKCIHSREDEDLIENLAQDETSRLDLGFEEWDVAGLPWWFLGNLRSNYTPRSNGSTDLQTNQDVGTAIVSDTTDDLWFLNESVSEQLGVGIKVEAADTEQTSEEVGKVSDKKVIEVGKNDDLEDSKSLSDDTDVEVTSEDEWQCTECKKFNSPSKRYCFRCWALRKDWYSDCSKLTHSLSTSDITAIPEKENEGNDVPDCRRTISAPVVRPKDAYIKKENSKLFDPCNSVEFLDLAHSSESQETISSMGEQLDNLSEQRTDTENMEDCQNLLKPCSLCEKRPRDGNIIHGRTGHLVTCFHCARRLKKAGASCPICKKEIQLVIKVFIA
Target sequence (Q00987 whole entry, looked up): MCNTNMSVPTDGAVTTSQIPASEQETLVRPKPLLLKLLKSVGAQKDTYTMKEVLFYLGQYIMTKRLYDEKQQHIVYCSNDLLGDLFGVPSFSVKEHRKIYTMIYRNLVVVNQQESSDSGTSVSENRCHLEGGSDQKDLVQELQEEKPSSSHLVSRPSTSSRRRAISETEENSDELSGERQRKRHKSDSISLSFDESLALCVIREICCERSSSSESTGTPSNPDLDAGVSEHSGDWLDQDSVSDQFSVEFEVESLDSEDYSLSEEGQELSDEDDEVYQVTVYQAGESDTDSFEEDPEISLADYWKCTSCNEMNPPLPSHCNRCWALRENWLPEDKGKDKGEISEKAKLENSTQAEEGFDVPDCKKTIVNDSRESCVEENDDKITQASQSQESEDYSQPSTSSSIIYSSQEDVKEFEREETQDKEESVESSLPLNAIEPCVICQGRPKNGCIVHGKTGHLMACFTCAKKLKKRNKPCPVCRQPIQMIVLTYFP
MPTP block: permeability transition pore inhibition; isolated mouse mitochondria, Ca2+ swelling absorbance, 30 min; inhibition, % at 10 µM; actives 1.4% (n = 360,000);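 active means inhibition of 50% or more, scaled per plate between neutral and stimulator controls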
TIM10 inh: inhibits growth of TIM10 yeast strain. S. cerevisiae TIM10 strain growth, BacTiter-Glo luminescence, 24 h. inhibition, % at 10 µM. actives 1.4% (n = 330,000). AID 463195;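 active means inhibition of 40% or more at the single tested concentration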;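 further: wild-type TIM10 isogenic control strain grown at permissive 25 °C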
tim23-1 inh: growth inhibitors of tim23-1 mutant yeast | actives 1.3% (n = 330,000) | S. cerevisiae tim23-1 growth, BacTiter-Glo luminescence, 24 h | inhibition, % at 20 µM;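 active means growth inhibition of the mutant yeast at or above 50%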;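 further: temperature-sensitive mutant grown at 25 °C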
tim10-1 inh: growth inhibitors of tim10-1 mutant yeast; S. cerevisiae tim10-1 ts strain growth, BacTiter-Glo, 24 h; inhibition, % at 20 µM; actives 2.2% (n = 330,000); AID 463190;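 active means inhibition of at least 40%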;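 further: mutant grown at 25 °C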
Mdm2-MdmX conf: human Mdm2/MdmX binding inhibition, confirmed | actives 55% (n = 10,000) | AID 489028 | inhibition, % at 8 µM | luminescent assay | shares compounds with Mdm2-MdmX inh; in the data active means inhibition above about 40%
FLuc counter: inhibits full-length luciferase, flagging false Mdm2/MdmX hits. shares compounds with Mdm2-MdmX inh. inhibition, % at 8 µM. AID 504607. SaOS-2 full-length luciferase counterscreen, luminescence. actives 77% (n = 6,200);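 active means mean inhibition at 8 µM reaching about 37%, which flags the compound as non-specific, limit read from the data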;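 further: p53-null SaOS-2 cells with luciferase driven by a doxycycline-inducible promoter; compound on cells about two nights before reading with doxycycline added after day one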
Numbers stand for hits. The list is not random: actives were taken first. Their share in the collection is about 6.3%.

What do the screens show for `CCOC(=O)C1CCCN(C(=O)c2cccnc2Oc2ccccc2)CC1` (centres undefined)?
MPTP block: inactive

How did CCNC(=S)Nc1ccc(Cl)cc1 do in these assays?
Mdm2-MdmX inh: inactive; MPTP block: inactive; TIM10 inh: inactive; tim23-1 inh: inactive; tim10-1 inh: inactive

Results for O=C(CN(c1cccc(Br)c1)S(=O)(=O)c1ccccc1)N/N=C/c1cc([N+](=O)[O-])ccc1O ?
Mdm2-MdmX inh: 52; MPTP block: inactive; TIM10 inh: inactive; tim23-1 inh: inactive; tim10-1 inh: inactive; Mdm2-MdmX conf: inactive

How did Cc1ccc(-c2nnn(CC(=O)Nc3ccc(S(=O)(=O)N4CCC(C)CC4)cc3)n2)cc1 do in these assays?
Mdm2-MdmX inh: 52; MPTP block: inactive; TIM10 inh: inactive; tim23-1 inh: inactive; tim10-1 inh: inactive; Mdm2-MdmX conf: inactive

How did CC(=O)N1CCN(C(c2ccccc2)c2ccccc2)CC1 do in these assays?
Mdm2-MdmX inh: inactive; TIM10 inh: inactive; tim23-1 inh: inactive; tim10-1 inh: inactive

How did CN1OC[C@@H]2CN(S(=O)(=O)c3cccc(C(F)(F)F)c3)[C@H](c3ccc(-c4cccnc4)cc3)C[C@@H]21 do in these assays?
MPTP block: inactive

Results for O=C(NCc1ccccc1)C(C1CC1)n1c(=O)c(-c2ccco2)nc2ccccc21 (centres undefined) ?
MPTP block: inactive

How did O=C(NC(=S)Nc1ccc(Br)cc1)C1CCCCC1 do in these assays?
Mdm2-MdmX inh: inactive; MPTP block: inactive; TIM10 inh: inactive; tim23-1 inh: inactive; tim10-1 inh: inactive

How did COc1cc2ccccc2cc1C(=O)N/N=C/c1ccc2c(c1)OCO2 do in these assays?
Mdm2-MdmX inh: 51; MPTP block: inactive; TIM10 inh: inactive; tim23-1 inh: inactive; tim10-1 inh: inactive; Mdm2-MdmX conf: 70; FLuc counter: 53

What do the screens show for `CCOC(=O)C1(C)CCCN1C(=O)c1ccc(OC)cc1` (centres undefined)?
MPTP block: inactive

How did Cc1ccc(N=Cc2nc(/C=C/c3cccc([N+](=O)[O-])c3)oc2O)cc1 do in these assays?
Mdm2-MdmX inh: 94; MPTP block: inactive; TIM10 inh: inactive; tim23-1 inh: inactive; tim10-1 inh: inactive; Mdm2-MdmX conf: inactive

Results for COc1ccc(OC)c2sc(N(CCN(C)C)C(=O)/C=C/c3cccs3)nc12 ?
Mdm2-MdmX inh: 97.2; MPTP block: inactive; TIM10 inh: inactive; tim23-1 inh: inactive; tim10-1 inh: inactive; Mdm2-MdmX conf: 100.1; FLuc counter: inactive

Results for Cc1ccc(C)c(C(=O)COC(=O)c2cc([N+](=O)[O-])ccc2N2CCOCC2)c1 ?
Mdm2-MdmX inh: inactive; MPTP block: inactive; TIM10 inh: inactive; tim23-1 inh: inactive; tim10-1 inh: inactive

Results for Cc1cccc(OCC(=O)NC(C)C(=O)N/N=C/c2c(OCc3ccccc3)ccc3ccccc23)c1 (centres undefined) ?
Mdm2-MdmX inh: 76; MPTP block: inactive; TIM10 inh: inactive; tim23-1 inh: inactive; tim10-1 inh: inactive; Mdm2-MdmX conf: inactive; FLuc counter: 69

How did Cc1ccc(/C=N\NC(=O)C2COc3cc4ccccc4cc3O2)o1 (centres undefined) do in these assays?
Mdm2-MdmX inh: inactive; MPTP block: inactive; TIM10 inh: inactive; tim23-1 inh: inactive; tim10-1 inh: inactive

How did COc1ccc(OC)c(-c2nnc3n2N=C(c2ccc(OC)c(OCC4CC4)c2)CS3)c1 do in these assays?
Mdm2-MdmX inh: 80; MPTP block: inactive; TIM10 inh: inactive; tim23-1 inh: inactive; tim10-1 inh: inactive; Mdm2-MdmX conf: 68; FLuc counter: 68

What do the screens show for `CC1CCCN(CCCOc2ccc(Br)cc2Cl)C1` (centres undefined)?
Mdm2-MdmX inh: inactive; MPTP block: inactive; TIM10 inh: inactive; tim23-1 inh: inactive; tim10-1 inh: inactive

What do the screens show for `Cc1ccccc1N(Cc1cc(=O)[nH]c2ccccc12)C(=O)CCl`?
Mdm2-MdmX inh: 96; MPTP block: inactive; TIM10 inh: inactive; tim23-1 inh: inactive; tim10-1 inh: inactive; Mdm2-MdmX conf: 73; FLuc counter: 58

How did Cc1cccc(N/C(N)=N/c2nc(CSc3ccc(Cl)cc3)cc(=O)[nH]2)c1 do in these assays?
Mdm2-MdmX inh: 68; TIM10 inh: inactive; tim23-1 inh: inactive; tim10-1 inh: inactive; Mdm2-MdmX conf: inactive

Results for CCOC(=O)Nc1sc(C)nc1-c1ccccc1 ?
Mdm2-MdmX inh: inactive; MPTP block: inactive; TIM10 inh: inactive; tim23-1 inh: inactive; tim10-1 inh: inactive

Results for CCN1C(=O)[C@H]2[C@@H](c3ccc(C(F)(F)F)cc3)N[C@]3(CCCN(Cc4ccc(C(F)(F)F)cc4)C3=O)[C@H]2C1=O ?
MPTP block: inactive

How did COc1ccc(C(=O)Nc2ccccc2C(=O)N(Cc2ccco2)C(C(N)=O)C(C)C)cc1 (centres undefined) do in these assays?
Mdm2-MdmX inh: 66; MPTP block: inactive; TIM10 inh: inactive; tim23-1 inh: inactive; tim10-1 inh: inactive; Mdm2-MdmX conf: inactive

Results for CC(=O)OCC(C)n1[nH]c2ccccc2c1=O (centres undefined) ?
MPTP block: inactive

How did COc1ccc(CNC(=O)c2cccc3c(-c4cnn(C)c4)coc23)cc1OC do in these assays?
MPTP block: inactive

What do the screens show for `CC[C@@]1(C(=O)OC)N[C@H](CN(C)C(=O)Nc2ccccc2)[C@@H]2C(=O)N(Cc3ccccc3)C(=O)[C@@H]21`?
Mdm2-MdmX inh: inactive; MPTP block: inactive; TIM10 inh: inactive; tim23-1 inh: inactive; tim10-1 inh: inactive

Results for O=C1[C@H]2[C@@H](c3ccc(F)cc3)N3C(=O)N(c4ccc(Br)cc4)C(=O)[C@@]3(Cc3ccc(Cl)cc3)[C@H]2C(=O)N1C1CCCCC1 ?
Mdm2-MdmX inh: 85; MPTP block: inactive; TIM10 inh: inactive; tim23-1 inh: inactive; tim10-1 inh: inactive; Mdm2-MdmX conf: 94; FLuc counter: inactive

Results for C/C=C(/C)C(=O)OC1CC(C)(C)C[C@H]2C3=CC[C@@H]4[C@@]5(C)CCC(O[C@@H]6O[C@@H](C(=O)O)[C@@H](O)C(O[C@@H]7OC[C@H](O)[C@@H](O)[C@@H]7O[C@@H]7OC(CO)C(O)[C@@H](O)[C@@H]7O)C6O[C@@H]6OC(CO)C(O)C(O)C6O)[C@@](C)(CO)[C@@H]5CC[C@]4(C)[C@]3(C)CC(O)[C@@]12CO (some centres undefined) ?
Mdm2-MdmX inh: 94; MPTP block: inactive; TIM10 inh: inactive; tim23-1 inh: inactive; tim10-1 inh: inactive; Mdm2-MdmX conf: 48; FLuc counter: inactive
